Screening data deposited in PubChem BioAssay by National Center for Advancing Translational Sciences (NCATS).
Rab9 promoter act: activators of Rab9 promoter; hit rate 2.8% among 320,000; Huh7 Rab9 promoter-luciferase reporter, luminescence, 24 h; AID 485297; Potency, µM (highest dose often 9.22 µM), inactives show top-dose activation, negative = inhibition, hits mostly activators; note: % of control where 0% means no effect; nearly all actives have a fitted effect of over 60% in size
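Huh7 cells stably carrying Rab9 promoter–luciferase reporter, plated 1500 cells/well, compound added after 2 h and incubated 24 h at 37 °C; luciferase luminescence then read after 10 min with detection reagent.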
ELG1 genotox: induces genotoxicity in HEK293T cells with luciferase-tagged ELG1; HEK293T ELG1-luciferase reporter, luminescence, 16 h; Potency, µM (top dose mostly 46 µM), for inactives: at the highest dose activity change, positive = activation, hits mostly activators; hit rate 1.3% among 330,000; note: % of control where 0% means no effect; nearly all actives have a fitted effect of over 60% in size
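DMSO vehicle served as control against compound-treated ELG1-luciferase HEK293T cells; exposure lasted 16 hr at 37 °C and 5% CO2, followed by ONE-Glo luminescence detection after 30 min.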
SMN2 splice up: SMN2 splice variant enhancement. hit rate 2.8% among 210,000. HEK293 SMN2-luciferase splicing reporter, luminescence, 30-36 h. Potency, µM (highest dose often 46.1 µM), inactives show top-dose activity change, positive = activation, hits mostly activators. AID 1458; note: % of control where 0% means no effect; nearly all actives have a fitted effect of over 55% in size
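HEK293 cells carry an SMN2 […]–luciferase reporter in which exon 7 inclusion puts luciferase in frame. Cells were plated 10-12 h before compound addition, then incubated 30-36 h at 37C. ONE-Glo luminescence was read; sodium butyrate at 4.5 mM final served as control.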
FLuc counter: inhibits or activates purified firefly luciferase, miR-21 counter-screen. P08659. purified FLuc, Km substrates, luminescence inhibition. Potency, µM (series often up to 57.5 µM), inactives show at the top dose activity change, negative = inhibition, usual class: inhibitors. hit rate 6.9% among 360,000. AID 588342;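 note: plate controls were vehicle for no effect and reference inhibitor for full effect; nearly all actives have a fitted effect of over 55% in size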
Target sequence (P08659 whole entry, looked up): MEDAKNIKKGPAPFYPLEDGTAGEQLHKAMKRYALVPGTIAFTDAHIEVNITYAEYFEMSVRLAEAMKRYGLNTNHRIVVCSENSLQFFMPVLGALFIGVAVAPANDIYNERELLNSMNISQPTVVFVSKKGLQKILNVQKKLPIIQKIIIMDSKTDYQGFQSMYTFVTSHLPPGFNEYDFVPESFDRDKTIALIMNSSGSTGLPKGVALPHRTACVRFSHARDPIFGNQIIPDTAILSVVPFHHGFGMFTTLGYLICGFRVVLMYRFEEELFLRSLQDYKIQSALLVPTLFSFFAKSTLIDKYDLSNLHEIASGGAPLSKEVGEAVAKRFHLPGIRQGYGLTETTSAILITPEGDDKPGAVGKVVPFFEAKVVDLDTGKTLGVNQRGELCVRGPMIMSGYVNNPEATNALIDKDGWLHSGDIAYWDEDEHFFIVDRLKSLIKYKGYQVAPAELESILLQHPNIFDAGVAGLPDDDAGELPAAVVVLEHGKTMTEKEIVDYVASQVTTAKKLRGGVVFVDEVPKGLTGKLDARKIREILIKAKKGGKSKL
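Purified P. pyralis luciferase, 10 nM final, with Km-level 10 uM D-luciferin and 10 uM ATP in 50 mM Tris acetate pH 7.5, 10 mM Mg acetate, 0.01% Tween-20, 0.05% BSA; 6-point qHTS titration about 60 µM downward; luminescence read.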
NPC1 prom act: activates the NPC1 promoter | Huh7 NPC1 promoter luciferase reporter, 24 h | Potency, µM (doses to about 9.22 µM), for inactives: at the top dose activation, usual class: activators | hit rate 2.4% among 320,000 | AID 485313; note: % of control where 0% means no effect; nearly all actives have a fitted effect of over 60% in size
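Compounds in DMSO were transferred onto Huh7 NPC1-luciferase reporter cells pre-incubated 2 h; after 24 h at 37 °C, Amplite reagent was dispensed and luminescence recorded 10 min later.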
Active calls of the source: *; ? = inconclusive; . = no result shown; [ ] = dose if it differs, or a comment. Most compounds without a hit are left out; they make up all but 7.4% or so of the library. Calls come from the whole dose curve; as a rule, active = well fitted curve in the direction sought with a large enough effect; inconclusive = small, poorly fitted or top-dose-only effect, or another doubt; inactive = no such curve, though single readings can be large; an effect the other way counts as inactive or inconclusive. Potency is the fitted concentration of half-maximal effect.

SMILES	Rab9 promoter act	ELG1 genotox	SMN2 splice up	FLuc counter	NPC1 prom act
O=C1/C(=C/c2cccs2)Sc2ccccc21	?	?	?	1.1µM*	14%
COC(=O)c1cc2c(C)nn(-c3ccccc3)c2s1	6%	13%	15%	-18%	29%
CCCN(CCC)C(=O)Cn1c(=O)n(-c2cccc(C)c2)c(=O)c2c1c1cc(OC)ccc1n2C	.	.	2%	1%	.
CCc1cc2c(=O)n(CC(=O)NC3CCCCC3)cnc2s1	9%	2%	.	-1%	-1%
N#C/C(=C\c1ccc(-c2ccccc2C(=O)O)o1)c1nc2ccccc2[nH]1	0%	12%	-6%	12µM*	6%
Cc1cc2nc(/C(C#N)=C\c3ccc(-c4ccccc4C(=O)O)o3)[nH]c2cc1C	5%	3%	.	1.5µM*	18%
CCC(=O)Nc1nc2ccc(NC(C)=O)cc2s1	?	?	18%	?	24%
COc1ccc(NC(=O)c2oc3ccccc3c2NC(=O)C2CCCCC2)c(OC)c1	.	.	-3%	-9%	.
COc1cccc(OC)c1OCCCOc1ccc([N+](=O)[O-])cc1Cl	3%	-7%	-31%	-3%	5%
Cc1cc(NCc2ccncc2)ccc1Br	15%	-1%	.	-6%	7%
COc1cccc([C@@H]2Oc3ccc(Br)cc3C[C@H]2OC(=O)NS(=O)(=O)c2ccc(F)cc2)c1	.	.	-9%	.	.
Clc1ccc(-c2nnn3c2nc(NC2CCCCC2)c2ccccc23)cc1	.	.	15%	5%	.
Cc1cc(O)c(/C=N/Nc2ccc(Cl)cc2)c(=O)o1	15%	10%	-21%	2.7µM*	20%
Cn1c2cc(B(O)O)sc2c2cnn(Cc3ccc(F)cc3F)c(=O)c21	2%	.	.	-9%	-13%
CN(C(=O)c1cc(-c2ccccc2O)on1)c1ccccc1	.	.	-5%	?	.
Cc1cccc(C)c1OC(=O)CSc1nnc(-c2ccc3c(c2)OCO3)o1	.	.	.	2%	.
COc1cccc(C(=O)NOCc2ccccc2)c1OC	?	?	.	27µM*	?
O=C(OCC1CCCO1)c1ccc2c(c1)N(Cc1ccccc1F)C(=O)c1ccccc1S2(=O)=O (stereo unspecified)	.	.	.	-7%	.
O=C(Nc1nc2cc3c(cc2s1)OCO3)c1ccc(N2C(=O)CCC2=O)cc1	9%	-2%	.	-10%	2%
Cc1cc(=O)oc2cc(O)c(O)cc12	.	.	7%	.	.
O=c1cc(-c2ccccc2)nc2n1Cc1ccccc1-2	0%	13%	-24%	?	2%
CCOc1ccc(N=Nc2ccc(O)c3ncccc23)cc1	1%	?	.	-13%	-13%
CCc1ccc(NC(=S)N2CCCC(C(F)(F)F)C2)cc1 (stereo unspecified)	2%	4%	-12%	15µM*	1%
COC(=O)Cn1c(=NC(=O)c2cccc(OC)c2)sc2cc(OC)ccc21	11%	-1%	-8%	3µM*	12%
O=C(/C=C/c1ccccc1)c1c[nH]c2ccccc12	0.35µM*	?	.	0.19µM*	0.63µM*
SMILES	Rab9 promoter act	ELG1 genotox	SMN2 splice up	FLuc counter	NPC1 prom act
COc1ccc(CCNC(=O)CSc2ncc3c(n2)-c2cc(Cl)ccc2N(Cc2ccccc2)S3(=O)=O)cc1OC	.	.	.	-4%	.
CCc1ccc2oc(-c3cc(NC(=O)c4cc(OC)c(OC)c(OC)c4)ccc3O)nc2c1	.	.	-7%	3.8µM*	.
COc1ccc(/C(O)=C/c2nc3ccccc3n(-c3ccccc3)c2=O)cc1	26%	21%	-26%	7.6µM*	-3%
Cc1ccc2nc(SCC(=O)N3CCOCC3)[nH]c2c1	1.6µM*	9.2µM*	?	6.7µM*	2.5µM*
O=C(Nc1nc2ccc(F)cc2s1)c1ccccn1	0.089µM*	?	-54%	0.54µM*	?
COc1ccc2c(c1)Cc1sc(NC(=O)c3cccnc3)nc1-2	15%	-5%	-29%	?	0%
Cc1ccc(S(=O)(=O)Nc2nc3ccc(N)cc3s2)cc1	-1%	0%	.	3%	0%
O=C(Nc1sc2c(c1C(=O)O)CCCCC2)c1ccccc1	0.89µM*	-2%	.	4.8µM*	2.8µM*
O=c1n(Cc2ccccc2Cl)c2ccccc2c2nc(-c3ccccc3)nn12	.	.	-13%	6%	.
O=C(NCCc1ccccc1Cl)c1ccc2c(c1)nc1n2CCCCC1	.	.	.	0.54µM*	.
Cc1ccc(C(=O)CC(=O)c2cccc(F)c2)c(O)c1	14%	?	-41%	12µM*	6%
Cc1nn(-c2ccc(N3CCOCC3)nn2)c(C)c1CCC(=O)Nc1ccccc1	11%	3%	.	?	13%
O=[N+]([O-])c1cc2c(cc1/C=N/Nc1nc(Nc3ccccc3)nc(N3CCCCC3)n1)OCO2	25%	9%	-5%	2.1µM*	19%
N#CCC(=O)N/N=C/c1cn(Cc2ccc(Cl)c(Cl)c2)c2ccccc12	-4%	10%	.	-1%	-1%
CC(C)(C)c1ccc(-c2ncccc2O)cc1	18%	10%	.	13µM*	22%
O=C(Nc1cccc(NC(=O)c2sc3ccccc3c2Cl)c1)c1ccco1	10%	-8%	21%	2.7µM*	12%
CCn1cnc2cc(NC(=O)c3cccs3)ccc21	2.2µM*	?	13µM*	15µM*	3.5µM*
CCCCc1nc2c(c3c1C[C@H](C)OC3)CN(C(=O)c1cccnc1)CC2	.	.	-6%[9.22 µM]	.	.
CC(=O)Nc1nc2cc3c(cc2s1)OCCO3	1.4µM*	?	.	7.6µM*	1.6µM*
O=C(NC(=S)NC(CO)Cc1ccccc1)c1ccc(F)cc1 (stereo unspecified)	4µM*	?	.	0%	1.3µM*
c1ccc(CCNc2ncnc3ccccc23)cc1	-23%	2%	.	12µM*	-19%
O=c1c(C=NCCCO)c(-c2ccccc2)[nH]n1-c1nc2ccccc2s1	-12%	11%	.	15µM*	0%
CC(=O)c1ccc(N2CCN(C(=O)Cn3ncc4c3-c3ccccc3OC4)CC2)cc1	.	.	-18%	-14%	.
Cc1ccc(CN/C=C/C(=O)c2ccc(Br)cc2)cc1	20%	5%	17%	17µM*	20%
Fc1ccc(COc2ccc(-c3nnco3)cc2)c(Cl)c1	?	25%	.	?	25%
Cc1[nH]c2ccc(Br)cc2c1CCNC(=O)c1cc2ccccc2oc1=O	.	.	?	-11%	.
N[C@](CC1c2ccccc2Oc2ccccc21)(C(=O)O)[C@H]1C[C@@H]1C(=O)O	.	.	13%	.	.
Cc1nn(-c2nc3ccccc3s2)c(C)c1Oc1ccccc1O	3.2µM*	?	?	2.4µM*	3.5µM*
